Autofluor 339 – intrinsic fluorescence of library compounds, ex339/em460 – biochemical, MLSMR library, data from DPM-DC assay, artefact control, profiling panel | compound autofluorescence, ex339/em460 nm, NADH buffer; active compounds read high; 1 = no-compound wells, NADH background | fluorescence fold increase at 10 µM | 65,000 tested, 5.5% active | AID 709;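 active = at 10 µM, mean starting fluorescence two-fold or more over control wells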;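 note: signal is the first read of a kinetic run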
DPM-DC inhibit – blocks S. pneumoniae diphosphomevalonate decarboxylase; AID 556; calls only at 10 µM; purified DPM-DC, PK/LDH coupled NADH fluorescence; 65,000 tested, 0.49% active;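 active = the 320 compounds with the highest percent inhibition in the single-dose primary screen, excluding strongly autofluorescent ones, cut at about 32% in these data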;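 note: kinetic rate of NADH fluorescence loss reporting ADP formed by the decarboxylase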
Spn MK inh – blocks S. pneumoniae mevalonate kinase | purified MK, PK/LDH-coupled NADH absorbance 340 nm | inhibition, % at 10 µM | 65,000 tested, 0.48% active;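 active = ranked among the strongest by inhibition in the single 10 µM screen, a fixed top-ranked set picked for dose follow-up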
A340 absorber – absorbance at 340 nm; compound absorbance at 340 nm, fold over control; fold change at 10 µM; 65,000 tested, under 10 active;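 active = at 10 µM dose, initial 340 nm absorbance at least 2 fold that of control wells; inactive = change under 2 fold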;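 note: initial absorbance extrapolated from kinetic A340 decline of NADH oxidation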
NADH enzymes – inhibitors of enzymes used to reach an NAD/NADH endpoint; coupled PK/LDH NADH assays, four targets; IC50, µM (top dose mostly 10 µM), without a hit: top-dose inhibition; 65,000 tested, 0.02% active;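 active = single-dose screening hits from any of four coupled enzyme assays that gave an IC50 when retested across doses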;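 note: the DPM-DC format reads NADH fluorescence rather than 340 nm absorbance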
Spn PMK inh – inhibitors of Streptococcus pneumoniae phosphomevalonate kinase; purified PMK, PK/LDH-coupled NADH absorbance 340 nm; inhibition, % at 10 µM; 65,000 tested, 0.49% active;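 active = top-ranked compounds by inhibition in the single 10 µM screen, taking a fixed number of the strongest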;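 note: 0% = full reaction with DMSO carrier and 100% = background rate without enzyme reaction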
Active calls of the source: *; i = inactive; nt = no result given; + = active, no number. Only some compounds are listed: those with a hit (about 6.3% of all), similar ones and a draw of the others.

SMILES	Autofluor 339	DPM-DC inhibit	Spn MK inh	A340 absorber	NADH enzymes	Spn PMK inh
CC1(C)CC(=O)C2=C(C1)NC(Nc1nc3ccccc3o1)=NC21CCCCC1	2.4*	i	3	1.1	4%	1
COc1cc2nc(C3CCC3)n(NC(=O)C3CCCC(OC)C3)c(=O)c2cc1OC (stereo not given)	1	i	9	0.97	4%	+
COc1ccc(Cl)cc1NC(=O)CN1CCC(n2nnc3cc(F)ccc32)CC1	1.1	i	9	1	10%	11
COc1ccc(OC)c(C(=O)CSc2nc3c(c(=O)n(C)c(=O)n3C)n2C(C)C)c1	1.1	i	12	1	6%	5
Cc1cccc(Nc2n[nH]c(=S)s2)c1C	1.1	+	54*	1.1	29%	0
CCn1nc(-c2ccccc2)c2nc3ccccc3nc21	2.4*	i	5	1.1	12%	13
COC(=O)c1ccccc1NC(=O)c1cc(-c2cccc(OC)c2)on1	1.4	i	2	1.1	4%	11
COc1cc2[nH]c3c(N4CCN(c5ccc(Cl)cc5)CC4)ncnc3c2cc1OC	2.4*	i	1	1.1	3%	9
CCCn1c(=O)n(C)c(=O)c2c3oc(=O)c(NC(=O)c4ccc(F)cc4)cc3[nH]c21	1.1	i	1	1	4%	11
COc1cc(CNc2ccc3[nH]c(=O)[nH]c3c2)cc(Cl)c1OCC(=O)NC(C)(C)C	3*	i	2	1.1	11%	4
CC(C)C[C@H](NC(=O)OC(C)(C)C)C(=O)N1CCC(C(=O)N[C@@H](Cc2ccccc2)C(=O)O)CC1	1.1	i	10	1.1	6%	9
Cc1ccccc1-c1nnc(-c2ccc(Br)cc2)o1	1.1	i	5	1	4%	7
NC(=O)CCN(Cc1ccccc1)S(=O)(=O)c1ccccc1	1.1	i	5	1	11%	28*
COC(=O)c1ccc(C(=O)OC)c(N)c1	4*	nt	6	1	3%	0
O=C1CC(C(=O)Nc2ccc(O)c(C(=O)O)c2)C(c2ccccc2)O1 (stereo not given)	3.1*	nt	5	1	7%	8
CCOC(=O)N1CCN(C(=O)c2ccc3nc(SCc4ccc(F)cc4)n(C)c3c2)CC1	1.1	i	11	1	7%	9
COc1ccccc1-c1cc(C(=O)Nc2cccnc2)no1	1.1	i	1	1	3%	8
COc1ccc(C2c3c(oc4ccc(F)cc4c3=O)C(=O)N2CCN2CCOCC2)cc1OC (stereo not given)	1.1	i	4	1.1	4%	2
Nc1c(C(=O)NC2CCCCC2)nsc1C(=O)OCC(=O)NC1CCCCC1	3.1*	i	11	1	17%	11
CC1CCCC(C)N1C(=O)CN1C(=O)C(C)(C)Oc2ccc(C(=O)NC3CCCC3)cc21 (stereo not given)	1	i	8	0.99	5%	8
Cc1cccc2c(=O)oc(-c3ccc4c(c3)C(=O)N(CC3CCCO3)C4=O)nc12 (stereo not given)	1.6	i	9	1	5%	8
CNS(=O)(=O)c1cccc(C(=O)OCc2cc(Cl)cc3c2OCOC3)c1	1.1	i	6	1	5%	9
CCC(C(=O)N1CCc2ccccc2C1)n1nc(C)n2c(cc3occc32)c1=O (stereo not given)	1.1	i	0	1	6%	17
O=C(CSc1ccc2nnc(-c3ccc(F)cc3)n2n1)NCC1CCCO1 (stereo not given)	2.3*	i	4	1	11%	14
CC(C)OC(=O)Cn1cnc2ccc(Br)cc2c1=O	1.1	i	9	1	8%	14
SMILES	Autofluor 339	DPM-DC inhibit	Spn MK inh	A340 absorber	NADH enzymes	Spn PMK inh
COC(=O)c1cc(COc2ccc3ccc(=O)oc3c2)c(C)o1	2.1*	nt	10	1.1	5%	0
COc1cccc(CNC(=O)C2CCN(S(=O)(=O)N3CCCC3)CC2)c1	1.1	i	10	1	5%	4
Cn1c(=O)c2c(nc(N3CCOCC3)n2C)n(C)c1=O	1.1	i	0	1	9%	26*
Cc1ccc(-c2c(C#N)c(N)nc3c2CCCCCC3)o1	2.2*	nt	2	0.92	4%	6
COc1ccccc1NC(=O)c1nc[nH]c1C(=O)Nc1ccccc1OC	2.3*	i	7	1	8%	14
CCc1ccccc1N(C(=O)c1cccs1)C1C=CS(=O)(=O)C1 (stereo not given)	1.1	i	6	1	7%	15
COc1ccccc1-c1noc(CCC(=O)Nc2cc(C(F)(F)F)ccc2Cl)n1	1.2	i	8	1	6%	9
Cc1cc(=O)oc2cc3c(cc12)OCCO3	3.6*	nt	4	1.1	2%	0
COCCN1Cc2cccc(C(=O)NCc3cccnc3)c2C1=O	1.1	i	0	1.1	4%	12
COc1ccc(OC)c(C2C3=C(CCCC3=O)Nc3nc4ccccc4n32)c1 (stereo not given)	1.7	i	9	1.1	7%	8
CCc1nn(C(C)C(=O)NC(C)CCc2ccco2)c(=O)c2cc3occc3n12 (stereo not given)	0.96	i	0	0.98	11%	27*
Cc1nn(-c2ccccc2)c2sc(C(=O)N3CCCCC3)cc12	1.2	i	6	1	2%	0
Clc1ccc(-c2nc3nc4ccccc4nc3n2Cc2ccco2)cc1	1.9	i	1	1.1	0%	0
COc1ccc(-n2c(SCC(N)=O)nc3sc4c(c3c2=O)CCN(C)C4)cc1	1.1	i	0	1.1	6%	8
O=C(CSCc1ccccc1)Nc1nccs1	1.1	i	0	0.99	0%	0
CCCCn1c(=O)n(C)c(=O)c2c(C(F)(F)F)cc(-c3ccncc3)nc21	2.1*	nt	0	1.1	6%	12
CCC1CCCCN1C(=O)N[C@@H](Cc1ccccc1)C(=O)O (stereo not given in full)	1.1	i	15	1	12%	7
O=C(CN1C(=O)c2cccc3cccc1c23)N1CCN(Cc2ccc3c(c2)OCO3)CC1	2*	i	8	1.1	7%	3
CCCCN(C(=O)NC(=O)C1=C(N2CCOCC2)/C(=C/c2ccccc2)CC1)S(C)(=O)=O	2.1*	nt	9	1.1	5%	0
O=C(Nc1ccccc1C(=O)NCC1CCCO1)c1ccco1 (stereo not given)	1	i	7	1	2%	5
Cn1c(SCc2ccc3c(c2)OCO3)nnc1-c1ccccc1	1	i	4	1	2%	16
COc1cccc(CN2CCN(C(=O)c3cccc4ccccc34)CC2)c1OC	1.1	i	7	1	5%	9
COc1ccc(CCNC(=O)c2nnn(-c3ccc4c(c3)OCCO4)c2N)cc1OC	1	i	3	0.99	3%	5
COc1cccc2cc(C(=O)N3CCN(c4ccccc4F)CC3)c(=O)oc12	1.2	i	0	1	10%	29*
CCOc1nc(-c2ccc(OC)cc2)ccc1-c1noc(-c2ccncc2)n1	3*	i	2	1.1	5%	0
CC(C)C1N=C2c3ccccc3N=C(SCC(=O)NCCc3ccc(S(N)(=O)=O)cc3)N2C1=O (stereo not given)	2.4*	i	10	1	7%	8
